Consider 38 compounds from PubChem BioAssay AID602400 (Sanford-Burnham Center for Chemical Genomics, 2012).

The structures appear in SMILES notation. A number with no mark means an inactive call. Active and inactive are the calls of the source. No rule for the calls is given here.

This assay in a line: off-target activity on Bfl-1 – biochemical, set 4, counter-screen for UBC13 polyubiquitination inhibitor project, SAR follow-up (AID 602400). The note with it: Bfl-1 counterscreen for UBC13 inhibitors. (Counterscreens check selectivity or assay interference.)

What is called IC50 is the concentration at which inhibition is half-maximal. Take `Cc1c(Cl)cccc1NC(=O)C1CCN(c2ncnc3c2nc2n3CCCCC2)CC1`: the IC50 is greater than 100 µM.

Regarding `Cc1cccc(NC(=O)C2CCN(c3ncnc4c3nc3n4CCCCC3)CC2)c1`, the IC50 is greater than 100 µM.

On to `Cc1cccc(NC(=O)C2CCN(c3ncnc4c3nc3n4CCCCC3)CC2)c1C`, for which the IC50 is greater than 100 µM.

As for `O=C(NCC1CCN(Cc2cccc(Cl)c2)CC1)[C@H]1CCCN(c2ncnc3c2nc2n3CCCC2)C1`, the IC50 was greater than 100 µM.

`O=C(C1CCN(c2ncnc3c2nc2n3CCCCC2)CC1)N1CCN(c2ncccn2)CC1`: the IC50 is greater than 100 µM.

Turning to `O=C(C1CCN(c2ncnc3c2nc2n3CCCCC2)CC1)N1CCOCC1`, the IC50 is greater than 100 µM.

Turning to `O=C(NCC1CCN(Cc2ccc(F)cc2)CC1)C1CCCN(c2ncnc3c2nc2n3CCCCC2)C1` (stereo not drawn), the IC50 was greater than 100 µM.

In the case of `O=C(NCCCN1CCN(c2ccc(F)cc2)CC1)C1CCCN(c2ncnc3c2nc2n3CCCCC2)C1` (stereo not drawn), the IC50 was greater than 100 µM.

As for `CC1CC(C)CN(C(=O)C2CCN(c3ncnc4c3nc3n4CCCCC3)CC2)C1` (stereo not drawn), the IC50 is greater than 100 µM.

On to `O=C(Nc1ccc(CN2CCCCC2)cc1)C1CCN(c2ncnc3c2nc2n3CCCCC2)CC1`, for which the IC50 was greater than 100 µM.

Take `Cc1ccc(NC(=O)C2CCCN(c3ncnc4c3nc3n4CCCC3)C2)cc1Br` (stereo not drawn): the IC50 is greater than 100 µM.

In the case of `Cc1cc(Cl)ccc1NC(=O)C1CCN(c2ncnc3c2nc2n3CCCCC2)CC1`, the IC50 was greater than 100 µM.

For `O=C(NCc1cccc(Cl)c1)C1CCCN(c2ncnc3c2nc2n3CCCCC2)C1` (stereo not drawn), the IC50 was greater than 100 µM.

In the case of `O=C(NCc1cccc(Cl)c1)C1CCCN(c2ncnc3c2nc2n3CCCC2)C1` (stereo not drawn), the IC50 is greater than 100 µM.

`Cc1ccc(C)c(CN2CCC(CNC(=O)C3CCCN(c4ncnc5c4nc4n5CCCCC4)C3)CC2)c1` (stereo not drawn): the IC50 is greater than 100 µM.

As to `O=C(NCC1CCN(Cc2cccc(Cl)c2)CC1)C1CCCN(c2ncnc3c2nc2n3CCCC2)C1` (stereo not drawn), the IC50 was greater than 100 µM.

Turning to `COc1ccc(Cl)cc1NC(=O)C1CCN(c2ncnc3c2nc2n3CCCCC2)CC1`, the IC50 was greater than 100 µM.

Consider `Cc1ccc(NC(=O)C2CCN(c3ncnc4c3nc3n4CCCCC3)CC2)cc1C`, for which the IC50 is greater than 100 µM.

As for `COc1ccccc1N1CCN(CCCNC(=O)C2CCCN(c3ncnc4c3nc3n4CCCCC3)C2)CC1` (stereo not drawn), the IC50 is greater than 100 µM.

As for `O=C(Nc1cccc(Cl)c1)C1CCN(c2ncnc3c2nc2n3CCCCC2)CC1`, the IC50 is greater than 100 µM.

With `Cc1ccc(NC(=O)C2CCN(c3ncnc4c3nc3n4CCCCC3)CC2)cc1F`, the IC50 is greater than 100 µM.

`O=C(NCc1cccc(Cl)c1)C1CCN(c2ncnc3c2nc2n3CCCC2)CC1`: the IC50 was greater than 100 µM.

Take `O=C(NCCCN1CCCCC1)C1CCN(c2ncnc3c2nc2n3CCCCC2)CC1`: the IC50 was greater than 100 µM.

With `COc1cc(Cl)c(C)cc1NC(=O)C1CCN(c2ncnc3c2nc2n3CCCCC2)CC1`, the IC50 was greater than 100 µM.

As for `Cc1cccc(N2CCN(CCCNC(=O)C3CCCN(c4ncnc5c4nc4n5CCCCC4)C3)CC2C)c1` (stereo not drawn), the IC50 was greater than 100 µM.

Consider `O=C(C1CCN(c2ncnc3c2nc2n3CCCCC2)CC1)N1CCC(Cc2ccccc2)CC1`, for which the IC50 was greater than 100 µM.

Turning to `Cc1cccc(NC(=O)C2CCCN(c3ncnc4c3nc3n4CCCC3)C2)c1` (stereo not drawn), the IC50 is greater than 100 µM.

For `Cc1cc(C)cc(NC(=O)C2CCN(c3ncnc4c3nc3n4CCCC3)CC2)c1`, the IC50 is 23.9 µM (active).

With `O=C(C1CCN(c2ncnc3c2nc2n3CCCCC2)CC1)N1CCN(c2ccc(F)cc2)CC1`, the IC50 is greater than 100 µM.

On to `Cc1ccc(C)c(N2CCN(CCCNC(=O)C3CCCN(c4ncnc5c4nc4n5CCCCC4)C3)CC2)c1` (stereo not drawn), for which the IC50 is greater than 100 µM.

As for `O=C(NCC1CCN(Cc2ccccc2Cl)CC1)C1CCCN(c2ncnc3c2nc2n3CCCCC2)C1` (stereo not drawn), the IC50 was greater than 100 µM.

`Cc1ccc(NC(=O)C2CCN(c3ncnc4c3nc3n4CCCCC3)CC2)c(Cl)c1`: the IC50 is greater than 100 µM.

Turning to `CC1CCCCN1C(=O)C1CCN(c2ncnc3c2nc2n3CCCCC2)CC1` (stereo not drawn), the IC50 is greater than 100 µM.

In the case of `Cc1ccc(NC(=O)C2CCN(c3ncnc4c3nc3n4CCCC3)CC2)cc1Br`, the IC50 was 14.7 µM (active).

As for `O=C(Nc1cc(F)ccc1F)C1CCN(c2ncnc3c2nc2n3CCCCC2)CC1`, the IC50 is greater than 100 µM.

As to `O=C(NCc1ccc(Cl)c(Cl)c1)C1CCN(c2ncnc3c2nc2n3CCCC2)CC1`, the IC50 was greater than 100 µM.

For `CCCN1CCN(C(=O)C2CCN(c3ncnc4c3nc3n4CCCCC3)CC2)CC1`, the IC50 was greater than 100 µM.

Consider `O=C(NCC1CCN(Cc2cccc(Cl)c2)CC1)C1CCCN(c2ncnc3c2nc2n3CCCCC2)C1` (stereo not drawn), for which the IC50 was greater than 100 µM.
